High-throughput results (PubChem BioAssay)
The entries come from a sample that favours hits as a whole.
TbPYK inhibitor: blocks Trypanosoma brucei pyruvate kinase. Q57TT1. AID 624173. TbPYK enzyme, Kinase-Glo Plus ATP luminescence, 45 min. Potency, µM (highest dose often 76.8 µM), for inactives: top-dose activity, negative = inhibition, hits mostly inhibitors. hit rate 0.12% among 410,000; further: potency means the concentration at half of the fitted maximal effect; on the % scale 0 is the no-effect control and ±100 the full control effect; nearly all actives have a fitted effect of over 50% in size
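Luminescence from Kinase-Glo Plus, added after a 45-minute room-temperature reaction, served as the end-point read-out. The enzyme and substrate were preincubated with compound before ADP (130 uM final) initiated turnover. Concentration-effect curves came from normalized qHTS data.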
Giardia FBPA inh: inhibitors of Giardia lamblia fructose-1,6-bisphosphate aldolase. A8B2U2. purified Giardia FBPA. Potency, µM (doses to about 59.6 µM), inactives show top-dose activity, negative = inhibition, usual class: inhibitors. hit rate 0.71% among 290,000. AID 2451; further: potency means the concentration at half of the fitted maximal effect; on the % scale 0 is the no-effect control and ±100 the full control effect; nearly all actives have a fitted effect of over 55% in size
Target sequence (A8B2U2 whole entry, looked up): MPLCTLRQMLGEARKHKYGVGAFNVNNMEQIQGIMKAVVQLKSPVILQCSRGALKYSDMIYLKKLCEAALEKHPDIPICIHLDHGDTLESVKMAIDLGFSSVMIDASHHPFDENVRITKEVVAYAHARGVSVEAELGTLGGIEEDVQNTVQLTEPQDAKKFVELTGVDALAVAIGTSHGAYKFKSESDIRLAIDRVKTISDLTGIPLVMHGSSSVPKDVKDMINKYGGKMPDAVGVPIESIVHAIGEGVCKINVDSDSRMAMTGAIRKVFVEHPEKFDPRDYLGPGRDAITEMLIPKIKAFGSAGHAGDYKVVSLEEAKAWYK
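40 nM FBPA preincubated 10 min at RT with compound (up to 57.5 uM final), then substrate plus GAPDH/TPI/NAD/arsenate coupling and diaphorase/resazurin added. Fluorescence read after 20 min at RT, 525/598 nm.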
LmPK inhibitor: blocks Leishmania mexicana pyruvate kinase activity; Potency, µM (doses to about 57.5 µM), for the others: at the top dose activity change, negative = inhibition, most hits filed as inhibitors; hit rate 0.37% among 290,000; purified LmPK, Kinase-Glo ATP luminescence, 1 h; Q27686; further: potency means the concentration at half of the fitted maximal effect; on the % scale 0 is the no-effect control and ±100 the full control effect
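Kinase-Glo luminescence read after 1 h RT reaction of 0.1 nM LmPK with 0.5 mM PEP and 0.1 mM ADP. Activity scaled between uninhibited and enzyme-free controls.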
Sm TGR block: blocks Schistosoma mansoni thioredoxin glutathione reductase; Q962Y6; purified TGR, DTNB reduction, TNB absorbance 405 nm; Potency, µM (series often up to 114 µM), inactives show top-dose activity change, negative = inhibition, most hits filed as inhibitors; hit rate 3% among 360,000; further: potency means the concentration at half of the fitted maximal effect; on the % scale 0 is the no-effect control and ±100 the full control effect; nearly all actives have a fitted effect of over 60% in size
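First, TGR (20 nM dispensed) and NADPH were mixed with compound. Second, a 15 min room-temperature incubation followed. Third, further NADPH and then DTNB were added to start the reaction. Finally, TNB absorbance was monitored kinetically.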
Cycloheximide cs: counter-screen for Shiga toxin inhibitors: cycloheximide protein synthesis inhibition. max response, %. hit rate 12% among 300,000. cell reporter, cycloheximide protein synthesis inhibition counterscreen; in the data active means max response mostly above about 13%, no sharp cut-off; inactive means mostly below about 14%; further: read at 38.3 µM for the half of the compounds with a filed dose; 0% is about no effect
Shiga inhibitor: inhibitors of Shiga toxin in Vero cells; Vero cells, Shiga toxin protein synthesis inhibition reporter; inhibition, % at 38.7 µM; hit rate 9.2% among 290,000; AID 2315; in the data active means inhibition mostly above about 28%, no sharp cut-off; inactive means mostly below about 43%; further: 0% is about no effect
Starred values were filed as active, the others as inactive; ? = inconclusive; / = no result shown; + = active, no number; ! = not confirmed by another sample; [ ] = remark or other dose. Unless noted, the call rests on the fitted dose curve; in most records, active means well fitted curve in the direction sought with a large enough effect; inconclusive means small, poorly fitted or top-dose-only effect, or another doubt; inactive means no such curve, though single readings can be large; an effect the other way counts as inactive or inconclusive.

SMILES	TbPYK inhibitor	Giardia FBPA inh	LmPK inhibitor	Sm TGR block	Cycloheximide cs	Shiga inhibitor
Cc1c(C(=O)NCc2ccccc2CN2CCCC2)oc2c(F)cccc12	-11%	/	/	-9%	/	/
c1ccc(-c2csc(CN3CCCCC3)n2)cc1	-6%	/	/	/	/	/
O=C(Cn1ncc2ccsc2c1=O)N1CCN(c2ccc(Cl)cc2)CC1	1%	/	/	0%	/	/
CC(C)(CO)CNC(=O)CCc1nnc(C2(c3ccc(Cl)cc3)CCC2)o1	3%	-2%	8%	10%	4	11
Cc1cccc(-c2n[nH]c(=S)n2/N=C/C=C/c2ccco2)c1	?	-2%	-17%	11µM*	-2	8
Cc1cccc(NC(=S)NC(=O)c2ccco2)c1C	-8%	/	-3%	?	32	14
CC(=O)c1ccc(NC(=O)Cn2ncc3c(C)n(Cc4ccc(F)cc4)c(C)c3c2=O)cc1	-3%	/	/	-8%	/	/
CCOC(=O)c1[nH]c2ccccc2c1NC(=O)NC(C)C	2%	2%	0%	0%	-1	11
Cc1nc(Nc2c(Cl)cccc2Cl)sc1C(=O)Nc1ccccc1	-1%	2%	3%	-3%	19*	21
O=C(CCCc1nc(-c2ccccc2)no1)NC1CCCCC1	-14%	13%	-4%	6%	-3	-6
O=C(C1=C[C@@H]2[C@H]3C(=O)N(c4ccc(Cl)cc4)C(=O)[C@H]3[C@@H](C(=O)c3ccc(Cl)cc3)N2C=C1)c1ccccc1	-14%	-16%	-3%	14µM*	4	20
NC(=O)COC(=O)c1ccc2noc(-c3ccccc3)c2c1	2%	-6%	-4%	?	57*	81*
COc1cc(OC)c(C(=O)COc2ncnc3ccccc23)c(OC)c1	-4%	-3%	0%	-29%	-4	32
O=C(C/C=N/OCc1c(Cl)cccc1Cl)c1ccccc1	4%	-2%	3%	5%	37*	48
COc1ccc(-c2cc(C(C)=O)c(C)n2CCC(=O)NCc2ccc(F)cc2)cc1	-1%[15.4 µM]	/	/	0%	/	/
NS(=O)(=O)c1ccc(Nc2ccc3nonc3c2[N+](=O)[O-])cc1	-1%	-6%	6%	42%	-1	-19
CC(=O)NC(C)C(=O)OCC(=O)c1ccc(-c2ccccc2)cc1 (stereo not given)	-2%	3%	2%	11%	16*	49*
N=C1N(/N=C/c2ccccc2)C(=Nc2ccccc2)C(=S)N1c1ccccc1	/	14%	-10%	-34%	42*	+
Cc1ccccc1Cn1cc(S(=O)(=O)c2ccc(F)cc2)c(=O)c2cc3c(cc21)OCO3	1%	/	/	4%	/	/
O=C(Nc1cccc(F)c1)c1ccc2oc(=O)n(Cc3ccccc3)c2c1	-4%	/	/	-2%	/	/
C=CCSc1cc(C)nc2c(-c3ccccc3)cnn12	-2%	1%	3%	-13%	63*	80*
Cc1c(Cl)cccc1NC(=O)CC(c1ccc(F)cc1)N1Cc2ccccc2C1=O (stereo not given)	5%	/	/	0%	/	/
Nc1ccc(O)c2c(=O)cc(-c3ccccc3Cl)oc12	3%	0%[89.2 µM]	-5%	3%	45*!	61*
O=C(COC(=O)c1ccc([N+](=O)[O-])s1)Nc1ccccc1	-12%	-4%	-4%	?	-3	11
O=C(C1CCC1)N1CCc2cc(S(=O)(=O)NCCc3ccccc3)ccc21	2%	/	/	-7%	/	/
O=C(NN=Cc1ccc2c(c1)OCO2)NN=Cc1ccc2c(c1)OCO2	-8%	/	/	/	/	/
Cc1cccc(C(=O)Nc2sc3c(c2C(=O)NC(C)C)CCCC3)c1	-1%	/	/	-3%	/	/
O=C(O)CSc1nnc2c(n1)[nH]c1ccccc12	6%	-1%	28µM*	2%	18	18
CCC(=O)Nc1cccc(-c2nc3ccccc3o2)c1	2%	-4%	-3%	-2%	16*	48
CSc1nsc(SCC(=O)NC2CCCCC2)n1	-4%	4%	-2%	-11%	27*	52
